Bioassay records deposited in PubChem BioAssay by National Center for Advancing Translational Sciences (NCATS).
PLK1 PBD block: qHTS for Inhibitors of PLK1-PDB (polo-like kinase 1 - polo-box domain): Primary Screen; Serine/threonine-protein kinase PLK1 (Homo sapiens), P53350; Plk1 PBD binding of FITC phosphopeptide, fluorescence polarization; AID 720504, 2013; 2.8% of 360,000 active; Potency, µM, actives largely listed as inhibitors; note: series mostly up to about 57 µM; nearly all actives have a fitted effect of over 65% in size
VDR inhibitor: Inhibitors of the vitamin D receptor (VDR): qHTS. VDR-SRC2-3 peptide fluorescence polarization, 2 h. Potency, µM, hits mostly inhibitors. 0.93% of 400,000 active. AID 504847, 2011
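Fluorescence polarization assay measuring small-molecule disruption of VDR binding to the coregulator peptide SRC2-3. Compounds were pin-transferred (23 nl) into the reagent mix and incubated 2 h at room temperature before reading.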
GLS inhibitor: qHTS for Inhibitors of Glutaminase (GLS); Potency, µM (series often up to 45.5 µM), actives largely listed as inhibitors; GLS enzymatic activity, qHTS titration; AID 624170, 2012; Glutaminase kidney isoform, mitochondrial (Homo sapiens), O94925; 0.21% of 410,000 active
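Glutamate formation by hKGA was monitored fluorometrically using coupled glutamate oxidase, HRP and Amplex Red. Substrate was added as 1 mM L-glutamine solution; incubation was 30 min at RT after an initial read.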
PI4K2A block: qHTS for small molecular inhibitors of PI4K2A; AID 1346378, 2018; activity change, negative = inhibition, % at 76.9 µM; Phosphatidylinositol 4-kinase type 2-alpha (Homo sapiens), Q9BTU6; purified PI4K2A, ADP-Glo luminescence, 1 h; hits give low values; 0.13% of 420,000 active; in the data active = activity change below about -50%; inconclusive = mostly about -30% to -49%
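ADP-Glo luminescence measured ADP generated by PI4K2A enzyme (4 ug/mL before mixing) with 1.2 mM PI substrate (pre-mix) and 300 microM ATP (pre-mix). Tris pH7.5 buffer with MgCl2, Triton X-100; 1 h reaction at ambient temperature.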
GCN5L2 inh: qHTS Assay for Inhibitors of GCN5L2. Histone acetyltransferase KAT2A (Homo sapiens), Q92830. 0.21% of 390,000 active. AID 504327, 2011. Potency, µM (top dose mostly 58.9 µM), most hits filed as inhibitors. GCN5L2 HAT assay, ThioGlo1 CoA-SH fluorescence
Target sequence (Q92830 whole entry, looked up): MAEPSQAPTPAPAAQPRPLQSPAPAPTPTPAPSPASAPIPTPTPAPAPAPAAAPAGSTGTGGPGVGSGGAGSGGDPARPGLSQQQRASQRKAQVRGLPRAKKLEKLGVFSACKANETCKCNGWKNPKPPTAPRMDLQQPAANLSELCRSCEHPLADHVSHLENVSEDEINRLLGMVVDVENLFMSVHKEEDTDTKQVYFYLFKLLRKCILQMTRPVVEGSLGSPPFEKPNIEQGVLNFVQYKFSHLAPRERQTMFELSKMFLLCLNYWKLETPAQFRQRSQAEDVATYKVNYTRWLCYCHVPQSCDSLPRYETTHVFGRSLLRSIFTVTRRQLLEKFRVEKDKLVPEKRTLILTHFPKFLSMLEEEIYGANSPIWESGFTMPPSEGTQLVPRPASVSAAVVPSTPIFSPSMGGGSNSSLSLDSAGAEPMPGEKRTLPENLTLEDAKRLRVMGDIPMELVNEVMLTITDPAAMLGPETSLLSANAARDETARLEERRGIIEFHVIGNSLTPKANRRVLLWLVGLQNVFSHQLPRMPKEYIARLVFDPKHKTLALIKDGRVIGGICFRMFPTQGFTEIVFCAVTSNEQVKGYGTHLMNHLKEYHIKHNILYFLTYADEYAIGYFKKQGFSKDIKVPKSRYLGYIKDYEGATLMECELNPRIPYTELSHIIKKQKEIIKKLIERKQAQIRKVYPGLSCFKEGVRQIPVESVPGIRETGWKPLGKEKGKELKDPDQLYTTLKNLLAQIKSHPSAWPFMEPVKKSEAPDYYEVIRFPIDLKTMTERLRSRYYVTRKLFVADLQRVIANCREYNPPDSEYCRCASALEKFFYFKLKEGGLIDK
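Titration-based screen in which CoA formation is detected via maleimide probe ThioGlo1 (50uM) turning fluorescent on thiol reaction; substrates H3(1-25) 75uM and acetyl-CoA 70uM, GCN5L2 20nM, 20 min incubation at room temperature.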
A number is an active result; . = inactive; ? = inconclusive; / = no result given; ! = not confirmed by another sample. Most compounds without a hit are left out; they make up all but 3.1% or so of the library. Unless noted, calls come from the whole dose curve; as a rule, active = well fitted curve in the direction sought with a large enough effect; inconclusive = small, poorly fitted or top-dose-only effect, or another doubt; inactive = no such curve, though single readings can be large; an effect the other way counts as inactive or inconclusive.

SMILES	PLK1 PBD block	VDR inhibitor	GLS inhibitor	PI4K2A block	GCN5L2 inh
COc1cc(OC)cc(C(=O)Nc2ccc([N+](=O)[O-])cn2)c1	27µM	?	.	.	.
CC(=O)Nc1ccc(N2C(=O)c3cccc4c(O)ccc(c34)C2=O)cc1	4.7µM	.	.	?	.
COc1ccc(S(=O)(=O)/N=C2\C=C(Nc3ccc(O)cc3)C(=O)c3ccccc32)cc1	.	.	8.9µM	?	.
COc1cc(/C=C(/C#N)C(=O)Nc2ccccc2)ccc1OCc1ccc(C(=O)O)cc1	?	.	.	.	.
S=C(Nc1ccc(Br)cc1)OCCN1CCCC12CCC(c1ccccc1)CC2 (stereo unspecified)	/	/	/	.	/
COc1ccc(CCNC(=O)c2cc(S(=O)(=O)N(C)c3ccccc3)ccc2Cl)cc1	15µM	?	.	.	.
Nc1ccc(C(=O)N2CC3CC(CN(Cc4ccccc4)C3)C2)cc1	/	/	/	.	/
CNc1c2cccc(C)c2nc2c(C(=O)NCCN(C)C)cccc12	17µM	.	.	.	/
c1ccc(Nc2cc(-c3ccoc3)ncn2)cc1	/	11µM	/	/	.
Cc1cc(C)c(N=C2CCCN2Cc2ccccc2)c(C#N)c1	.	.	.	.	.
COC1=C(Nc2ccccc2)C(=O)c2ccccc2C1=O	.	45µM	.	?	.
CC1CCN(c2ccc(C(=O)O)cc2NS(=O)(=O)c2ccc(C(C)(C)C)cc2)CC1	/	/	/	.	/
O=C(CN1C(=O)C2CCCCN2C(=O)c2ccccc21)N1CCCC1 (stereo unspecified)	/	/	/	.	/
CCN(c1ccccc1)c1cc2ccccc2c(=O)[nH]1	30µM	?	?	?	.
Cn1c2c(c(=O)n(C)c1=O)C(c1ccccc1F)C(C#N)=C(N)O2 (stereo unspecified)	?	.	.	.	.
Cc1ccc(NCC(=O)c2ccccc2)cc1Cl	.	.	.	.	.
O=C(Nc1noc2ccccc12)c1cccc(F)c1	/	.	.	.	.
COC(=O)[C@]1(CNC(=O)C(C)(C)C)CC(=O)N(C)[C@@H]1c1ccccc1	/	/	/	.	/
C[C@]12c3[nH]c4cc(-c5ccco5)ccc4c3CCN1C(=O)[C@@H](CC(=O)NCCC1=CCCCC1)C[C@@H]2C(=O)N1CCCCC1	21µM	?	.	.	.
CCOC(=O)N=S(N)(=O)c1ccc(Cl)cc1 (stereo unspecified)	10.6µM	.	?	.	.
O=[N+]([O-])c1cc(S(=O)(=O)Nc2cccc(C(F)(F)F)c2)ccc1-n1nnc2ccccc21	26.7µM	.	.	.	?
CC(C)c1nc2sc3c(=O)[nH]c(=S)[nH]c3c2c2c1CCCC2	24µM	71µM	.	.	.
CCOC(=O)CNc1nnc(SCC(=O)OCC)[nH]c1=O	?	39.8µM	.	.	.
c1cc(-c2nsc(-c3ccncc3)n2)ccn1	18.9µM	?	.	.	.
COC(=O)c1ccccc1NC=C1C(=O)OC2(CCCCC2)OC1=O	4.23µM	.	.	.	.
SMILES	PLK1 PBD block	VDR inhibitor	GLS inhibitor	PI4K2A block	GCN5L2 inh
COc1ccc(N2CCN(C(=O)CSc3ccccc3N)CC2)cc1	24µM	.	.	.	.
CN(C)Cc1ccccc1-c1cncnc1Nc1ccccc1	/	.	/	/	.
COc1ccc(C(=O)N2CCC[C@@]3(CCN(c4cccc(-c5ccccc5)c4)C3)C2)cc1	/	40µM	/	/	.
Cc1ccc(-n2c(Cc3cccs3)nnc2SCc2ccc(C#N)cc2)cc1	/	/	/	.	/
O=C(CCS(=O)(=O)c1ccc(F)cc1)Nc1nc(-c2ccncc2)cs1	12µM	?	?	.	.
COC(=O)N[C@H](c1ccccc1)C(C(C)=O)C(=O)OC (stereo partly specified)	/	.	/	/	/
CC(C)CN(C(=O)COC(=O)Cc1c[nH]c2ccccc12)C1CCS(=O)(=O)C1 (stereo unspecified)	27µM	.	.	.	.
Oc1ccc(Nc2ccccc2F)c2cccnc12	/	/	/	-52	/
